Results taken from PubChem BioAssay (Tox21).
Records with an inconclusive call do not appear. Activity calls are given as the source filed them. Unless noted, calls come from the whole dose curve.

What was measured:
[1] = Nuclear factor erythroid 2-related factor 2/antioxidant responsive element (Nrf2/ARE) small molecule agonists: qHTS cell viability counter screen in human keratinocytes (AID 1919968; active = well fitted curve in the direction sought with a large enough effect in the repeat runs; an effect the other way counts as inactive or inconclusive; note: nearly all actives have a fitted effect of over 55% in size; note: potency is the fitted concentration of half-maximal effect)
Method in brief: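 Seed 1,500 KeratinoSens cells per well, then incubate 5 h at 37 C/5% CO2. Add compounds in DMSO and incubate 23 h. Add CellTiter-Fluor, wait 1 h and read fluorescence.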

[2] = Nuclear factor erythroid 2-related factor 2/antioxidant responsive element (Nrf2/ARE) small molecule agonists: luciferase reporter gene qHTS assay in human keratinocytes (AID 1919969); note: nearly all actives have a fitted effect of over 35% in size
[3] = target: Gonadotropin-releasing hormone receptor (Homo sapiens) (UniProt P30968); assay: Human gonadotropin-releasing hormone receptor (GnRHR) small molecule agonists, calcium flux assay in GnRHR-HEK293 cells (AID 1920063); note: nearly all actives have a fitted effect of over 35% in size
Chain of Gonadotropin-releasing hormone receptor (Homo sapiens) (P30968 whole entry, looked up): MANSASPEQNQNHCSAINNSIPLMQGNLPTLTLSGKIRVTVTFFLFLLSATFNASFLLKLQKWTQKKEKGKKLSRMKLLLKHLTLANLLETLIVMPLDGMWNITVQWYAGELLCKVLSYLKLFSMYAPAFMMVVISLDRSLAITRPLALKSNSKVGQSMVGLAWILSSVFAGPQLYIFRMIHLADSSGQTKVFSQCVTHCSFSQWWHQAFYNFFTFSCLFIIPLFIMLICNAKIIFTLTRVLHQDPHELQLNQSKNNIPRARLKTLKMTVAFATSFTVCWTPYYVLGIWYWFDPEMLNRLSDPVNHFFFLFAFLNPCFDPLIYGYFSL
Method in brief: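 Cells: HEK293 stably expressing human GnRHR. Steps: overnight (18 h) culture, 1 h calcium dye loading at 37 C, compound addition, kinetic fluorescence read at 480/540 nm. Each compound tested at 15 concentrations in triplicate.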

[4] = target: KiSS-1 receptor (Homo sapiens) (UniProt Q969F8); assay: Human kisspeptin (KISS1R) small molecule agonists, calcium flux assay in KISS1R-HEK293 cells (AID 1920064; active = well fitted curve in the direction sought with a large enough effect in the repeat runs; an effect the other way counts as inactive or inconclusive)
Chain of KiSS-1 receptor (Homo sapiens) (Q969F8 whole entry, looked up): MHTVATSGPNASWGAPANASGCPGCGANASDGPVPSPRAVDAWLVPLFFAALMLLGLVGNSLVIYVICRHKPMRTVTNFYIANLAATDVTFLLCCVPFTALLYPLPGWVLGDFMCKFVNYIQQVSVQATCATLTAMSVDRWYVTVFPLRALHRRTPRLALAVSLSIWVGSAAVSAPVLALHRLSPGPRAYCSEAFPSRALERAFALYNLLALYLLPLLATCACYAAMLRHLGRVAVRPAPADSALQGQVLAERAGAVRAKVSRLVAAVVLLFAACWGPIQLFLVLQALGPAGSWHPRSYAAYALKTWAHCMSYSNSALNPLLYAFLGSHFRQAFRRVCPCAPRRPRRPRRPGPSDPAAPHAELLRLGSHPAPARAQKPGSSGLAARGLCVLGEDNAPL
Method in brief: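 Cells plated and incubated 18 h; dye added, 1 h at 37 C; compounds in DMSO pinned in; signal read at 480/540 nm every second for 3 min. Each compound tested at 15 concentrations in triplicate.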

[5] = p53 small molecule agonists, cell-based qHTS assay with human liver microsomes (AID 1963577)
Method in brief: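 Cells carrying a p53-responsive bla reporter were rested 5 h (37 C, 5% CO2) before compound transfer. Human liver microsomes plus NADPH, 0.5 mg/mL final apiece, supplied metabolism during the 16 h 37 C exposure.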

[6] = p53 small molecule agonists, cell-based qHTS assay with rat liver microsomes (AID 1963578)
Method in brief: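 Fluorescence from a beta-lactamase reporter under a p53 response element was measured after cells had been incubated 16 h at 37 C with test compound and rat liver microsomes plus NADPH (0.5 mg/mL final each).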

[7] = p53 small molecule agonists, cell-based qHTS assay with human liver microsomes: qHTS cell viability counter screen (AID 1963579); note: nearly all actives have a fitted effect of over 45% in size
Method in brief: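 Seed p53RE-bla cells at 4,000 per well; incubate 5 h at 37 C; add compound, human liver microsomes and NADPH; incubate 16 h at 37 C; add CellTiter-Glo; after 30 min at room temperature, read luminescence.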

[8] = p53 small molecule agonists, cell-based qHTS assay with rat liver microsomes: qHTS cell viability counter screen (AID 1963580); note: nearly all actives have a fitted effect of over 45% in size
Method in brief: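 HCT-116 p53RE-bla, 4,000 cells/well, 5 h pre-incubation; cpd + rat liver microsomes 0.5 mg/mL + NADPH 0.5 mg/mL (final); 16 h, 37 C; CellTiter-Glo, 30 min RT; luminescence.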

[9] = p53 small molecule agonists, cell-based qHTS assay (AID 1963582; active = well fitted activation curve with a large enough effect in the signal ratio in the repeat runs, not every such curve was filed as active; the % refers to the signal ratio)
Method in brief: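 Quantitative HTS in p53RE-bla cells: after a 5 h settling period, compounds delivered in DMSO were left on cells for 16 h at 37 C, and reporter induction was measured as fluorescence following 2 h substrate loading.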

[10] = target: 5-hydroxytryptamine receptor 2A (Homo sapiens) (UniProt P28223); assay: 5-hydroxytryptamine receptor 2A (HTR2A) small molecule antagonists, cell-based qHTS assay (AID 1963586); note: nearly all actives have a fitted effect of over 45% in size
Chain of 5-hydroxytryptamine receptor 2A (Homo sapiens) (P28223 whole entry, looked up): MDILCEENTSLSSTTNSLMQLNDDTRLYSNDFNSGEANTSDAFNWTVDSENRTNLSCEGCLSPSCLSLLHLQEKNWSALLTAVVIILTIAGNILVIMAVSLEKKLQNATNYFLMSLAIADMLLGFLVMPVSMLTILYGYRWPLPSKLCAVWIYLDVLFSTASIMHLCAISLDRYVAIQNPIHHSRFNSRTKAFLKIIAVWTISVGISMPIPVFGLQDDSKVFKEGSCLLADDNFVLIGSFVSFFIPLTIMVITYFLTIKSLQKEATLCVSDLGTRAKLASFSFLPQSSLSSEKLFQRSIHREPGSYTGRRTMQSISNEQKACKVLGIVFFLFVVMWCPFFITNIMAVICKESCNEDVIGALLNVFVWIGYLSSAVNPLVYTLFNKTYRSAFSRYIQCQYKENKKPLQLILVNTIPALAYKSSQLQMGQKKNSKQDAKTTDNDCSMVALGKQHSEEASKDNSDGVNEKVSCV
Method in brief: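 Antagonist-mode intracellular calcium assay: DOI (4 nM) added after 5 min compound pre-incubation at room temperature to dye-loaded HTR2A-CHO cells. Fluorescence followed for 3 min, sampled every second.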

[11] = target: 5-hydroxytryptamine receptor 2A (Homo sapiens) (UniProt P28223); assay: 5-hydroxytryptamine receptor 2A (HTR2A) small molecule agonists, cell-based qHTS assay (AID 1963587); note: nearly all actives have a fitted effect of over 30% in size
Method in brief: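 Kinetic calcium-flux fluorescence (2 min, 1 sec intervals) after compound addition in agonist mode. HTR2A-CHO cells were cultured 18 h, then dye-loaded 1 h at 37 C.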

[12] = target: Muscarinic acetylcholine receptor M1 (Homo sapiens) (UniProt P11229); assay: Cholinergic receptor muscarinic 1 (CHRM1) small molecule antagonists, cell-based qHTS assay (AID 1963588); note: nearly all actives have a fitted effect of over 40% in size; note: potency is the fitted concentration of half-maximal effect
Chain of Muscarinic acetylcholine receptor M1 (Homo sapiens) (P11229 whole entry, looked up): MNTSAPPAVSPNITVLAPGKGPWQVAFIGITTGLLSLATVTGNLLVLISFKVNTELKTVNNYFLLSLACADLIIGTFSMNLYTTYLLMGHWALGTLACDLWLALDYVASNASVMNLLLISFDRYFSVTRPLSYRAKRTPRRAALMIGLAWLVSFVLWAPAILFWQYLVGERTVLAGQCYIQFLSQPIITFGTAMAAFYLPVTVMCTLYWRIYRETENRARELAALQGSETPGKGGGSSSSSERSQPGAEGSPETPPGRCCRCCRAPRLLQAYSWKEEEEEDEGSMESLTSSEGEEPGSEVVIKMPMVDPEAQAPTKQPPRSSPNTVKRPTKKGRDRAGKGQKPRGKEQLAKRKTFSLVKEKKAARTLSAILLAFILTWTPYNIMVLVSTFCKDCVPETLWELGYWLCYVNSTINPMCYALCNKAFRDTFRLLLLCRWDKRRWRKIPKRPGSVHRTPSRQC
Method in brief: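 CHRM1-CHO calcium-flux assay, antagonist mode. Cells were seeded 18 h, dye-loaded 1 h at 37 C and given compound for 5 min at RT, then acetylcholine was added at 50nM. FDSS fluorescence was read 3 min; 15 concentrations, three runs.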

[13] = target: Muscarinic acetylcholine receptor M1 (Homo sapiens) (UniProt P11229); assay: Cholinergic receptor muscarinic 1 (CHRM1) small molecule agonists, cell-based qHTS assay (AID 1963589); note: nearly all actives have a fitted effect of over 35% in size
Method in brief: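 Agonist-mode qHTS in CHO cells stably carrying human muscarinic M1. Intracellular calcium is tracked by fluorescence every second after compound transfer; each compound runs at 15 concentrations in three independent runs.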

[14] = cAMP Responsive Elements (CRE) small molecule agonists, cell-based qHTS assay (AID 1963590)
Method in brief: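 Agonist mode qHTS in CRE-bla HEK 293T cells: compounds dosed from DMSO for 3 h at 37 C/5% CO2, followed by LiveBLAzer B/G FRET substrate for 2 h at room temperature.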

[15] = cAMP Responsive Elements (CRE) small molecule antagonists, cell-based qHTS assay (AID 1963591; active = well fitted inhibition curve with a large enough effect in the signal ratio in the repeat runs, not every such curve was filed as active; the % refers to the signal ratio)
Method in brief: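 Antagonist mode: test compounds are co-incubated with the adenylyl cyclase activator NKH477 (0.25 uM final) on CRE-bla HEK293T cells for 3 h at 37 °C, followed by LiveBLAzer substrate loading.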

[16] = target: Beta-2 adrenergic receptor (Homo sapiens) (UniProt P07550); assay: Adrenergic beta2 receptor (ADRB2) small molecule antagonists, cell-based qHTS assay (AID 1963592); note: series mostly up to about 92 µM; nearly all actives have a fitted effect of over 50% in size
Chain of Beta-2 adrenergic receptor (Homo sapiens) (P07550 whole entry, looked up): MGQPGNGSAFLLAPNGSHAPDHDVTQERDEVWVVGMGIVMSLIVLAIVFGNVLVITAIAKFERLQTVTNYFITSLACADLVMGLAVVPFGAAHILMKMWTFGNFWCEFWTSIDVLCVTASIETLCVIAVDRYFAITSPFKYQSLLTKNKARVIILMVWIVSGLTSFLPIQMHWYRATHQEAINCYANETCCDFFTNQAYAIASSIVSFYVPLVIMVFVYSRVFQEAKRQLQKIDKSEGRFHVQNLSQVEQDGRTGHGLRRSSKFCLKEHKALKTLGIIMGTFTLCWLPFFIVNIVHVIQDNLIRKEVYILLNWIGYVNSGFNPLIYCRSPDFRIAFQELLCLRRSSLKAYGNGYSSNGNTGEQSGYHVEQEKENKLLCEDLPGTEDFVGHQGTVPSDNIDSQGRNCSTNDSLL
Method in brief: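 Cells (CHO, stable ADRB2 overexpression) incubated 18-20hr at 37C; compounds added from DMSO; agonist mix (1nM isoproterenol, 100uM IBMX, 25uM Ro-20-1724) added; 0.5hr RT; d2-cAMP and anti-cAMP-cryptate added; 1hr RT; 665/615 nm read.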

[17] = target: Beta-2 adrenergic receptor (Homo sapiens) (UniProt P07550); assay: Adrenergic beta2 receptor (ADRB2) small molecule agonists, cell-based qHTS assay (AID 1963593);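 note: CHO cells stably overexpressing human ADRB2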
Method in brief: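 CHO cells stably over-expressing ADRB2 were plated overnight at 37C, then dosed with compounds plus a stimulation mix containing 100uM IBMX and 25uM Ro-20-1724 for 0.5hr at room temperature. cAMP was measured by HTRF competition, 1hr.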

[18] = target: D(2) dopamine receptor (Homo sapiens) (UniProt P14416); assay: Dopamine D2 receptor (DRD2) small molecule agonists, cell-based qHTS assay (AID 1963594); note: nearly all actives have a fitted effect of over 35% in size
Chain of D(2) dopamine receptor (Homo sapiens) (P14416 whole entry, looked up): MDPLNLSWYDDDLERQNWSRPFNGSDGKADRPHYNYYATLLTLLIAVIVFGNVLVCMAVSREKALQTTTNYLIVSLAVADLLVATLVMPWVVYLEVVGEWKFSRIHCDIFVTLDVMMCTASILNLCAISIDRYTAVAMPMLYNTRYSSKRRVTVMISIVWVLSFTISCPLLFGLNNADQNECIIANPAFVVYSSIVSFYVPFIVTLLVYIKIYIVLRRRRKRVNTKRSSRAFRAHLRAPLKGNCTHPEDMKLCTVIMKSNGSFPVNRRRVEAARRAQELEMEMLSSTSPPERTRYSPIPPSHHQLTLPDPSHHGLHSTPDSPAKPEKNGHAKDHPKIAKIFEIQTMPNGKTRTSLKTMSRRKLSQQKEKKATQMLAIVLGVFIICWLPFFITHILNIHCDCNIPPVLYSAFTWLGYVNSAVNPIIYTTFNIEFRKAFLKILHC
Method in brief: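 cAMP accumulation in DRD2-HEK293 cells measured by HTRF after 1 h detection; compounds added 10 min before NKH477 (200nM […]) forskolin-analogue stimulation, 30 min at room temperature, with Ro20-1724 present at 0.1 mM final.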

[19] = target: D(2) dopamine receptor (Homo sapiens) (UniProt P14416); assay: Dopamine D2 receptor (DRD2) small molecule antagonists, cell-based qHTS assay (AID 1963595; active = well fitted inhibition curve with a large enough effect in the signal ratio in the repeat runs, with a control signal flat; the % refers to the signal ratio)
Method in brief: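 HTRF cAMP read-out at 665 and 620 nm emission (340 nm excitation). Antagonist mode: compounds were tested against 12 nM quinpirole in DRD2-HEK293 cells, with 200 nM NKH477 raising cAMP and 0.1 mM Ro20-1724 blocking its breakdown.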

[20] = p53 small molecule agonists, cell-based qHTS assay: qHTS cell viability counter screen (AID 1963581); note: nearly all actives have a fitted effect of over 45% in size; note: potency is the fitted concentration of half-maximal effect
Method in brief: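 Cells: HCT-116 with p53 response element-driven beta-lactamase. Treatment: 16 h, 37 C, compounds in DMSO. Read: CellTiter-Glo luminescence after 30 min RT.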
% is set by controls: 0 for no effect and ±100 for the full control effect.

CCCCCCOC(=O)CC
inactive: Potency [1] | Potency [2] | Potency [3] | Potency [4] | Potency [5] | Potency [6] | Potency [7] | Potency [8] | Potency [9] | Potency [10] | Potency [11] | Potency [12] | Potency [13] | Potency [14] | Potency [15] | Potency [16] | Potency [17] | Potency [18] | Potency [19]

Clc1ccc(C(c2ccccc2Cl)C(Cl)Cl)cc1 (stereo not drawn)
inactive: Potency [2] | Potency [3] | Potency [4] | Potency [5] | Potency [6] | Potency [7] | Potency [8] | Potency [9] | Potency [15] | Potency [16] | Potency [17] | Potency [18]
active: Potency [1] 61.1 µM | Potency [20] 40.8 µM

CCCOC(=O)C(C)O (stereo not drawn)
inactive: Potency [1] | Potency [2] | Potency [3] | Potency [4] | Potency [5] | Potency [6] | Potency [7] | Potency [8] | Potency [9] | Potency [10] | Potency [11] | Potency [12] | Potency [13] | Potency [14] | Potency [15] | Potency [16] | Potency [17] | Potency [18] | Potency [19]

C[Si](C)=O
inactive: activity change, negative = cytotoxicity [1] 4.07% [at 8.39 µM] | activity, positive = activation [2] -5.78% [at 8.39 µM] | activity change [3] -0.63% [at 5.22 µM, hits give high values] | activation [4] -1.56% [at 6.97 µM] | activation [5] 3.5% [at 5.99 µM] | activation [6] 0.12% [at 5.99 µM] | activity change, negative = cytotoxicity [7] 7.59% [at 5.99 µM] | activity change, negative = cytotoxicity [20] 1.47% [at 5.99 µM] | activation [9] -0.704% [at 5.99 µM] | activity, negative = inhibition [10] 1.83% [at 5.62 µM] | activation [11] 3.07% [at 7.02 µM] | activity, negative = inhibition [12] -3.21% [at 5.58 µM] | activation [13] 0.243% [at 6.97 µM] | activation [14] 0.463% [at 8.39 µM] | activity change, negative = inhibition [15] -3.7% [at 8.39 µM] | activity change, negative = inhibition [16] -1.43% [at 8.39 µM] | activation [18] 4.84% [at 8.39 µM]

C[CH2][Ge]([Cl])([CH2]C)[CH2]C
inactive: Potency [1] | Potency [2] | Potency [3] | Potency [4] | Potency [5] | Potency [6] | Potency [7] | Potency [8] | Potency [20] | Potency [9] | Potency [10] | Potency [11] | Potency [12] | Potency [13] | Potency [14] | Potency [15] | Potency [16] | Potency [18] | Potency [19]

NCC1CCCC(CN)C1 (stereo not drawn)
inactive: Potency [1] | Potency [2] | Potency [3] | Potency [4] | Potency [5] | Potency [6] | Potency [7] | Potency [8] | Potency [9] | Potency [10] | Potency [11] | Potency [14] | Potency [15] | Potency [16] | Potency [17] | Potency [19]
active: Potency [12] 18.8 µM

CC(C)COC(=O)c1ccc(N)cc1
inactive: Potency [1] | Potency [2] | Potency [3] | Potency [4] | Potency [5] | Potency [6] | Potency [7] | Potency [20] | Potency [9] | Potency [10] | Potency [11] | Potency [12] | Potency [14] | Potency [15] | Potency [16] | Potency [17] | Potency [18] | Potency [19]
